The panel holds about 83,000 compounds, 20% with a hit somewhere; the sample as a whole holds those more often.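 48-hour exposure, single concentration, 96-well plates; percent growth endpoint where 0 means no net growth. Active: below 10.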 Active and inactive are the calls of the source.
How the values were obtained:
Assay in all cases: NCI-60 one-dose screen, 48 h (100 = growth as untreated, 0 = no growth, -100 = all killed)
Details in all cases: 10 µM unless noted
SK-MEL-2 melanoma = tested on: SK-MEL-2 melanoma
EKVX NSCLC = tested on: EKVX NSCLC
SN12C renal = tested on: SN12C renal
UO-31 renal = tested on: UO-31 renal
TK-10 renal = tested on: TK-10 renal
ACHN renal = tested on: ACHN renal
CAKI-1 renal = tested on: CAKI-1 renal
A498 renal = tested on: A498 renal
MOLT-4 leukemia = tested on: MOLT-4 leukemia
CCRF-CEM leukemia = tested on: CCRF-CEM leukemia

Measured: growth

C=C1C(=O)O[C@H]2[C@H]1CC/C(Cn1cc(-c3ccccc3)nn1)=C\CC[C@@]1(C)O[C@@H]21
inactive: EKVX NSCLC 72.1% | A498 renal 46.6%
active: SK-MEL-2 melanoma 6.62% | SN12C renal 6.55% | UO-31 renal -75.1% | TK-10 renal -72.1% | ACHN renal -40.7% | CAKI-1 renal -62.8% | MOLT-4 leukemia -13.8%

N#Cc1c(-c2ccccc2)cc(-c2ccccc2)n(CCCC(=O)Nc2ccccc2N)c1=O
inactive: SK-MEL-2 melanoma 46.4% | EKVX NSCLC 79.1% | SN12C renal 70.5% | UO-31 renal 49.1% | TK-10 renal 104% | ACHN renal 63.8% | CAKI-1 renal 38.2% | MOLT-4 leukemia 47.4%
active: A498 renal -5.55%

O=C1/C(=C/c2ccc([N+](=O)[O-])cc2)COc2ccc(O)cc21
inactive: SK-MEL-2 melanoma 109% | EKVX NSCLC 92.3% | SN12C renal 76.8% | UO-31 renal 53.7% | TK-10 renal 92.7% | ACHN renal 82.7% | CAKI-1 renal 63.6% | A498 renal 99.5% | MOLT-4 leukemia 39.3%

Oc1c(I)cc(I)cc1CNCCN(Cc1ccccn1)Cc1ccccn1
inactive: SN12C renal 16%
active: SK-MEL-2 melanoma -52.4% | EKVX NSCLC -10.3% | UO-31 renal -89.4% | TK-10 renal -91.5% | ACHN renal -84% | CAKI-1 renal -92.2% | A498 renal -88.2% | MOLT-4 leukemia -29.5%

COc1ccc(-c2cc(-c3cccnc3)nc3sc4c(=O)[nH]c(-c5ccc(Cl)cc5)nc4c23)cc1OC
inactive: SK-MEL-2 melanoma 95.7% | EKVX NSCLC 90% | SN12C renal 89.5% | UO-31 renal 78.1% | TK-10 renal 104% | ACHN renal 93.4% | CAKI-1 renal 86.4% | CCRF-CEM leukemia 80.3%

CCOC(=O)n1cc(-c2nonc2-c2cn(C(=O)OCC)c3ccc(Br)cc23)c2ccccc21
inactive: SK-MEL-2 melanoma 87.5% | EKVX NSCLC 73.3% | SN12C renal 88.1% | UO-31 renal 46.9% | TK-10 renal 90.8% | ACHN renal 64.5% | CAKI-1 renal 60.1% | CCRF-CEM leukemia 87.7% | MOLT-4 leukemia 72.2%

COC(=O)[C@@H](CCCCNC(=O)[C@]12CCC(C)(C)C[C@@H]1C1=CC[C@@H]3[C@@]4(C)C/C(=C/c5ccco5)C(=O)C(C)(C)[C@@H]4CC[C@@]3(C)[C@]1(C)CC2)NC(=O)[C@]12CCC(C)(C)C[C@@H]1C1=CC[C@@H]3[C@@]4(C)C/C(=C/c5ccco5)C(=O)C(C)(C)[C@@H]4CC[C@@]3(C)[C@]1(C)CC2
inactive: SK-MEL-2 melanoma 108% | EKVX NSCLC 105% | SN12C renal 98.7% | UO-31 renal 79.2% | TK-10 renal 102% | ACHN renal 107% | CAKI-1 renal 98.5% | A498 renal 116% | MOLT-4 leukemia 97%

O=S(=O)(Nc1cc(Cl)ccc1Cl)c1ccc(-c2cnc(C3CC3)o2)cc1
inactive: SK-MEL-2 melanoma 39% | EKVX NSCLC 58.7% | SN12C renal 60.3% | UO-31 renal 49.6% | TK-10 renal 60% | ACHN renal 34.2% | CAKI-1 renal 33.5% | CCRF-CEM leukemia 20% | MOLT-4 leukemia 44.1%

CC(=O)Oc1ccc(N2C(=O)C(Cl)=C(Nc3cccc(C(F)(F)F)c3)C2=O)cc1
inactive: SK-MEL-2 melanoma 88% | EKVX NSCLC 103% | SN12C renal 93% | UO-31 renal 84.2% | TK-10 renal 94.9% | ACHN renal 95% | CAKI-1 renal 92% | CCRF-CEM leukemia 77.4% | MOLT-4 leukemia 85.9%

O=C(O)CCN1C(=O)/C(=C/C(Cl)=C/c2ccccc2)SC1=S
active: ACHN renal -65.3%
inactive: SK-MEL-2 melanoma 43.7% | EKVX NSCLC 39.1% | SN12C renal 11.9% | UO-31 renal 35.8% | TK-10 renal 49.7% | CAKI-1 renal 23.8% | A498 renal 43.5% | MOLT-4 leukemia 10.6%

CSc1nc2ccccc2cc1/C=[N+](\[O-])c1ccccc1
inactive: SK-MEL-2 melanoma 95.5% | EKVX NSCLC 79.5% | SN12C renal 45.2% | UO-31 renal 42.8% | TK-10 renal 98% | ACHN renal 80% | CAKI-1 renal 80.8% | CCRF-CEM leukemia 10.5% | MOLT-4 leukemia 22%

N#Cc1nc(-c2ccc(F)cc2)oc1S(=O)(=O)N1CCCCC1
active: ACHN renal 3.58% | CCRF-CEM leukemia 1.84% | MOLT-4 leukemia -6.66%
inactive: SK-MEL-2 melanoma 81.1% | EKVX NSCLC 98.5% | SN12C renal 80.2% | UO-31 renal 84.8% | CAKI-1 renal 91% | A498 renal 112%

O=c1c2ccccc2n2cnc3ccc(Cl)c1c32
inactive: SK-MEL-2 melanoma 96.5% | EKVX NSCLC 62.7% | SN12C renal 76.1% | UO-31 renal 44.8% | TK-10 renal 49.2% | ACHN renal 50.5% | CAKI-1 renal 43.1% | MOLT-4 leukemia 89%

COc1cc(OCc2cccc(Br)c2C)cc(OC)c1C=O
inactive: SK-MEL-2 melanoma 88% | EKVX NSCLC 80.8% | SN12C renal 77.5% | UO-31 renal 71.8% | TK-10 renal 45.4% | ACHN renal 90.7% | CAKI-1 renal 24.2% | MOLT-4 leukemia 80.2%

CC(=O)c1c(C)nc(SCC(=O)Nc2cccc(O)c2)n1-c1ccc(Cl)cc1
inactive: SK-MEL-2 melanoma 104% | EKVX NSCLC 96.4% | SN12C renal 83.8% | UO-31 renal 86.3% | TK-10 renal 107% | ACHN renal 107% | CAKI-1 renal 90.6% | CCRF-CEM leukemia 96% | MOLT-4 leukemia 95.4%

CSc1oc(C)nc1[P+](c1ccccc1)(c1ccccc1)c1ccccc1
inactive: SK-MEL-2 melanoma 84.4% | EKVX NSCLC 73.8% | SN12C renal 82.2% | UO-31 renal 102% | ACHN renal 97.6% | CAKI-1 renal 88% | A498 renal 64.5% | CCRF-CEM leukemia 51.8% | MOLT-4 leukemia 68%

CCCCNC(=O)CC1=C(C)/C(=C/c2[nH]c(-c3ccc[nH]3)cc2OC)N=C1C
inactive: SK-MEL-2 melanoma 22.1% | EKVX NSCLC 36.4% | SN12C renal 35.3% | ACHN renal 13.7% | CCRF-CEM leukemia 27.2%
active: UO-31 renal -5.12% | CAKI-1 renal 4.74% | A498 renal 3.74%

O=[N+]([O-])c1ccc(O)cc1Br
inactive: SK-MEL-2 melanoma 97.8% | EKVX NSCLC 98% | SN12C renal 98% | UO-31 renal 83.8% | TK-10 renal 99.9% | ACHN renal 99.2% | CAKI-1 renal 94.5% | CCRF-CEM leukemia 95.2% | MOLT-4 leukemia 104%

CCn1cc(C(=O)NNC(=S)Nc2ccc(C)cc2)c(=O)c2ccc(C)nc21
inactive: SK-MEL-2 melanoma 104% | EKVX NSCLC 101% | SN12C renal 88.6% | UO-31 renal 78.9% | ACHN renal 95.5% | CAKI-1 renal 95.4% | A498 renal 76.4% | CCRF-CEM leukemia 90.7% | MOLT-4 leukemia 102%

CC(=O)N1N=C(c2ccc(C(F)(F)F)c(F)c2)CC1c1[nH]c(C)c(C(=O)NCC(F)(F)F)c1C (configuration not stated)
inactive: SK-MEL-2 melanoma 106% | EKVX NSCLC 88.4% | SN12C renal 50.1% | UO-31 renal 26% | ACHN renal 18.7% | CAKI-1 renal 58.7% | A498 renal 54.9% | CCRF-CEM leukemia 90% | MOLT-4 leukemia 82.6%

Cc1ccc2c(n1)C(=O)C(Br)=C(CC(C)C)C2=O
inactive: SK-MEL-2 melanoma 110% | EKVX NSCLC 104% | SN12C renal 98.8% | UO-31 renal 87.2% | ACHN renal 68.6% | CAKI-1 renal 92.7% | A498 renal 106% | CCRF-CEM leukemia 24.2% | MOLT-4 leukemia 19.5%

COC(=O)c1nc(-c2ccccc2)oc1S(=O)(=O)Cc1ccccc1
active: ACHN renal -35% | CAKI-1 renal 8.14% | CCRF-CEM leukemia -6.08% | MOLT-4 leukemia -9.29%
inactive: SK-MEL-2 melanoma 80.2% | EKVX NSCLC 119% | SN12C renal 93.5% | UO-31 renal 72.9% | A498 renal 98.1%

Cc1ccc(C(=O)c2ccc(CC(=O)N/N=C/c3ccccc3O)n2C)cc1
inactive: SK-MEL-2 melanoma 89.6% | EKVX NSCLC 82.8% | SN12C renal 89.8% | UO-31 renal 40.6% | TK-10 renal 85.1% | ACHN renal 53.2% | CAKI-1 renal 64.5% | CCRF-CEM leukemia 54.1% | MOLT-4 leukemia 74%

O=C1c2ccccc2-c2c1c1c(=O)[nH]c3ccccc3c1n2Cc1ccccc1
active: CAKI-1 renal 2.5% | A498 renal 0.459%
inactive: SK-MEL-2 melanoma 75.2% | EKVX NSCLC 51.9% | SN12C renal 69.9% | UO-31 renal 78.3% | ACHN renal 46.6% | CCRF-CEM leukemia 87.4% | MOLT-4 leukemia 64.9%

CC(=O)Oc1ccc(C)cc1C
inactive: SK-MEL-2 melanoma 99.7% | EKVX NSCLC 112% | SN12C renal 102% | UO-31 renal 85.7% | ACHN renal 101% | CAKI-1 renal 101% | A498 renal 87.4% | CCRF-CEM leukemia 102% | MOLT-4 leukemia 106%

O=C(NNC(=O)c1ccc(NC(=O)c2ccccn2)cc1)Nc1ccc([N+](=O)[O-])cc1
inactive: SK-MEL-2 melanoma 106% | EKVX NSCLC 102% | SN12C renal 96.6% | UO-31 renal 75.8% | ACHN renal 95.5% | CAKI-1 renal 91.6% | A498 renal 104% | CCRF-CEM leukemia 103% | MOLT-4 leukemia 103%

Nc1[nH]n2cc(-c3ccccc3)nc2c1N=Nc1ccc(S(N)(=O)=O)cc1
active: ACHN renal 8.58% | CAKI-1 renal 3.86% | A498 renal 8.19%
inactive: SK-MEL-2 melanoma 31.6% | EKVX NSCLC 54.6% | SN12C renal 20.1% | UO-31 renal 19.5% | CCRF-CEM leukemia 19.7% | MOLT-4 leukemia 13.9%

COc1cc(-c2nccc3[nH]c(-c4ccc5cc[nH]c5c4)nc23)cc(OC)c1OC
inactive: SK-MEL-2 melanoma 15.2% | EKVX NSCLC 30.9% | SN12C renal 30.9% | UO-31 renal 13.6% | CAKI-1 renal 29.7% | MOLT-4 leukemia 18.5%
active: ACHN renal 2.78% | A498 renal -2.61% | CCRF-CEM leukemia 5.28%

COCCOc1cc2ncnc(N3CCN(c4cc(S(C)(=O)=O)c(C)cc4Cl)CC3)c2cc1OCCOC
inactive: SK-MEL-2 melanoma 95.3% | EKVX NSCLC 90.4% | SN12C renal 87.2% | UO-31 renal 61.8% | ACHN renal 100% | CAKI-1 renal 101% | A498 renal 88.2% | CCRF-CEM leukemia 89.5% | MOLT-4 leukemia 79.4%
